High-throughput results: PubChem, National Center for Advancing Translational Sciences (NCATS)
nsP2pro inh – blocks chikungunya virus nsP2 protease peptide cleavage; actives 1.1% (n = 31,000); Potency, µM (top dose mostly 24.9 µM), actives largely listed as inhibitors; FRET peptide cleavage, nsP2pro, fluorescence 1 h; Q8JUX6; note: nearly all actives have a fitted effect of over 60% in size
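Recombinant nsP2pro (150 nM) was preincubated with compound 15 min at room temperature in 10 mM Tris-HCl pH 8.0, 0.01% Tween 20. Peptide 2 FRET substrate (2.5 uM) was then added and fluorescence read after 1 h. Seven-point series, up to 25 uM.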
nsP2 cell sec – cell-based CHIKV nsP2 protease inhibition, secondary; shares compounds with nsP2pro inh; cell-based CHIKV nsP2 protease reporter assay; Potency, µM (highest dose often 51.1 µM), most hits filed as inhibitors; actives 10% (n = 450); note: nearly all actives have a fitted effect of over 70% in size
NSP2 full ctr – full-length CHIKV NSP2 protease inhibition, selectivity; Full-length CHIKV NSP2 protease enzymatic counterscreen; Potency, µM (series often up to 50.7 µM), actives largely listed as inhibitors; shares compounds with nsP2pro inh; actives 39% (n = 410); note: nearly all actives have a fitted effect of over 65% in size
Furin counter – inhibits human furin in a CHIKV nsP2 protease selectivity counterscreen; AID 1964102; actives 6% (n = 410); shares compounds with nsP2pro inh; Recombinant human furin enzymatic counterscreen, fluorogenic substrate; Potency, µM (series often up to 50.6 µM), most hits filed as inhibitors
nsP2 NS23 pep – selectivity test for CHIKV nsP2 protease inhibitors: endogenous NS2/3 peptide | shares compounds with nsP2pro inh | Purified CHIKV nsP2 protease, endogenous NS2/3 peptide cleavage | Potency, µM (series often up to 51 µM), usual class: inhibitors | actives 34% (n = 410); note: nearly all actives have a fitted effect of over 55% in size
Papain counter – selectivity counter-screen for CHIKV nsP2 protease inhibitors: papain. shares compounds with nsP2pro inh. purified papain protease activity, enzymatic inhibition. Potency, µM (doses to about 51 µM), actives largely listed as inhibitors. actives 5% (n = 410). AID 1964104
nsP2pro conf qHTS – CHIKV nsP2 protease inhibition, confirmatory qHTS; AID 1964105; shares compounds with nsP2pro inh; actives 43% (n = 410); Potency, µM (titrated, usually from 25.5 µM), most hits filed as inhibitors; CHIKV nsP2 protease enzymatic activity, qHTS; note: nearly all actives have a fitted effect of over 75% in size
HCV NS3 4A cs – HCV NS3/4A protease inhibition, counterscreen | shares compounds with nsP2pro inh | HCV NS3/4A protease biochemical counterscreen | Potency, µM (doses to about 50.9 µM), usual class: inhibitors | actives 20% (n = 410); note: nearly all actives have a fitted effect of over 55% in size
Of the large screens only hits and unclear results are named; the others gave an inactive call (follow-up assays come after a bar, where shown). This is one part of a sample in which hits are shown more often than they occur. Calls come from the whole dose curve.

CCOC(=O)[C@H](Cc1ccc(F)cc1)NC(=O)[C@@H](N)Cc1ccc(N(CCCl)CCCl)cc1	none
Cn1ccnc1C(=O)N1CCC(Cc2ccc(CCC(=O)N3CCCC3)cc2)CC1	none
O=C1CCCC2=C1C(c1[nH]ncc1Cl)NC(=NCc1nccs1)N2 (stereo not drawn)	none
CCN1Cc2ccccc2NC(=O)C12CCNC2 (stereo not drawn)	nsP2pro inh 8.9µM | nsP2 cell sec inconclusive | NSP2 full ctr 6.4µM | Furin counter inactive | nsP2 NS23 pep 14µM | Papain counter inactive | nsP2pro conf qHTS 8.9µM | HCV NS3 4A cs 3.6µM
O=c1[nH]c2ccc(S(=O)(=O)Nc3cc(Cl)ccc3O)cc2o1	none
CC[C@@H](CO)NC(=O)[C@@H]1C=C2c3cccc4[nH]cc(c34)C[C@H]2N(C)C1	none
CC(Cc1ccc2c(c1)OCO2)NCC(O)c1ccc(O)c(O)c1 (stereo not drawn)	nsP2pro inh 11µM
O=C(Nc1ccc2ccccc2c1)Nc1cccc(-c2ccncc2)n1	none
CC(C)=CCC[C@](C)(O[C@@H]1O[C@H](CO)[C@@H](O)[C@H](O)[C@H]1O)[C@H]1CC[C@]2(C)[C@@H]1[C@H](O)C[C@@H]1[C@@]3(C)CC[C@H](O[C@@H]4O[C@H](CO)[C@@H](O)[C@H](O)[C@H]4O[C@@H]4O[C@H](CO)[C@@H](O)[C@H](O)[C@H]4O)C(C)(C)[C@@H]3CC[C@]12C	none
COc1cc(CC(=O)O)ccc1O	none
O=C1Nc2ccccc2CC12CCN(Cc1cccnc1)C2 (stereo not drawn)	none
COc1ccc(NC(=O)N[C@H]2CO[C@H]3[C@@H]2OC[C@@H]3n2nnnc2-c2ccccc2)cc1	none
C=C/C=C/[C@@H]1OC[C@H](/C=C/C=C/C)[C@H]1O	none
O=C(Nc1ccc(F)nc1)Nc1nnc(-c2ccncc2)s1	none
Cc1nccn1C1(C(=O)O)CCN(Cc2ccc(-c3ccn[nH]3)o2)CC1	none
CC(C)(C)OC(=O)N1CCN(c2ccc(NCc3occc3-c3ccc(C#N)cc3)cc2)CC1	none
Cc1cc(-c2nnc3n2CCCCC3)c(C)n1-c1ccncc1	none
CC(=O)c1c(OCCN2CCCCC2)c(OCCC(C)c2ccc(F)cc2)c2oc(C)nc2c1C (stereo not drawn)	none
Cc1nn(-c2ccc(F)cc2)c(C)c1[C@@H]1C=C[C@@H](NCc2ccc(C(C)C)cc2)C1	none
O=C(c1cnccn1)N1C[C@@H]2OCC(=O)N(CC3CCCCC3)[C@@H]2C1	none
O=S(=O)(Nc1ccc(O)c2ncccc12)c1ccccc1F	none
OCc1ccc(-c2ccc(-c3ccc(CO)s3)o2)s1	nsP2pro inh 2.2µM | nsP2 cell sec inactive | NSP2 full ctr 4µM | Furin counter inconclusive | nsP2 NS23 pep inconclusive | Papain counter inactive | nsP2pro conf qHTS 3.1µM | HCV NS3 4A cs inactive
CN(Cc1ccc(Oc2ncccn2)cc1)CC1CCN(CCc2ccc(F)cc2)CC1	none
CC(C)CC(=O)N1CC(=O)Nc2ccc(F)cc2C1c1ccccc1 (stereo not drawn)	none
C=C1C(=O)O[C@@H]2C[C@]3(C)[C@@H](CCC(C)=O)[C@@H]3C[C@H]12	none
C[S+](=O)([O-])c1ccc(-c2nnc3ccc(C(=O)NC4CCCCC4)cn23)cc1	none
CC(C)=CCCC(C)=CCCC(C)=CCCC=C(C)CCC=C(C)CCC=C(C)C	none
O=S(=O)(NCC1CN(CC2CC2)CC12CCCCC2)c1cccs1 (stereo not drawn)	none
O=C1Nc2ccccc2/C1=C/c1cccc(C(=O)O)c1	none
O=C(O)c1cccc(-c2noc(-c3ccc(F)cc3)n2)c1	none
O=C1c2c(O)cccc2Cc2cccc(O)c21	none
O=C(c1ccc(F)cc1)n1nc(-c2ccc(Cl)cc2)nc1NCc1ccco1	none
O=C(NO)c1cccc(C(=O)NCCc2ccccc2)c1	none
CCOC(=O)c1ccc(-c2ccc3ncnc(NCc4ccc(C)o4)c3c2)o1	none
Cc1cc(=O)[nH]c2nnc(SCc3ccc(Cl)cc3Cl)n12	none
CCOC(=O)c1ccoc1-c1ccc2ncnc(NCc3ccc(C)o3)c2c1	none
CN(C)c1cccc(-c2ncc(F)c(N3CCC(C(N)=O)CC3)n2)c1	nsP2pro inh inconclusive | nsP2 cell sec inactive | NSP2 full ctr inactive | Furin counter inactive | nsP2 NS23 pep inactive | Papain counter inactive | nsP2pro conf qHTS inactive | HCV NS3 4A cs inactive
C=CC(C)(O)CC/C=C(\C)C1CC=C(C)C(=O)O1 (stereo not drawn)	none
Cc1cc(C)nc(NC(=S)N2CCN(c3ccncc3)CC2)c1	none
CC(C)C(=O)OC[C@H]1O[C@H](O[C@H]2O[C@H](CO)[C@@H](O)[C@H](O)[C@H]2O)[C@H](O)[C@@H](O)[C@@H]1O	none
C=C1CCC2C(C)(C)CCCC2(C)C1CC/C(C)=C\CO (stereo not drawn)	none
COCCNC(=O)C[C@@H]1C[C@@H](C(C)C)[C@H](CNC(=O)C2CC2)C=C1C	none
Cc1sc2c(c1C)c(=O)n(Cc1ccccc1)c(=O)n2Cc1ccc(F)cc1	none
Cc1ccc(S(=O)(=O)O)cc1	none
O=C(c1ccccc1OCC1CCCN(Cc2nccs2)C1)N1CCCC1 (stereo not drawn)	none
Fc1ccc(CNc2nc(-c3ccccc3C(F)(F)F)nc3ccccc23)cc1	none
